# Source: PubChem BioAssay
# Several values for one entry are separate records, joined by “and”; a condition that tells them apart may be missing. Equal values may be shown once. Activity calls are given as the source filed them. Cut-off read from the data, not from the text of the source, unless noted: active = inhibition above about 80%; inactive = the rest.
# How the values were obtained:
# [1] = growth inhibition of CRL1545 osteosarcoma cells, cell-based, cisplatin and BGB IC20 combos (AID 1671464); settings: stronger effect = higher value;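 note: cells exposed to compound for 96 hours before readout; 0% = vehicle DMSO and 100% = high DMSO killing control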
# F380Y = test: modulators of BK channel variants, profiling panel, selectivity assay, cell-based, U2OS BacMam, thallium flux, beta subunits (AID 1259406;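 active = thallium flux through the channel raised or lowered by more than 3 SD from vehicle-only wells, actives on both sides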;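 note: initial slope of Thallos dye fluorescence rise after thallium is added; log ratio against the mean of 0.3% DMSO vehicle wells on the same plate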); settings: at 30 µM
# F380Y/beta1 = test: as above; settings: at 30 µM
# F380Y/beta2Delta = test: as above; settings: at 30 µM
# F380Y/beta4 = test: as above; settings: at 30 µM
# [2] = molecular target: Calcium-activated potassium channel subunit alpha-1 (Homo sapiens) + Leucine-rich repeat-containing protein 26 (Homo sapiens) (UniProt Q12791+Q2I0M4); test: as above; settings: F380Y/Slo1WT/gamma1, at 30 µM
# Calcium-activated potassium channel subunit alpha-1 (Homo sapiens) + Leucine-rich repeat-containing protein 26 (Homo sapiens), sequence (Q2I0M4 whole entry, looked up, one chain of several): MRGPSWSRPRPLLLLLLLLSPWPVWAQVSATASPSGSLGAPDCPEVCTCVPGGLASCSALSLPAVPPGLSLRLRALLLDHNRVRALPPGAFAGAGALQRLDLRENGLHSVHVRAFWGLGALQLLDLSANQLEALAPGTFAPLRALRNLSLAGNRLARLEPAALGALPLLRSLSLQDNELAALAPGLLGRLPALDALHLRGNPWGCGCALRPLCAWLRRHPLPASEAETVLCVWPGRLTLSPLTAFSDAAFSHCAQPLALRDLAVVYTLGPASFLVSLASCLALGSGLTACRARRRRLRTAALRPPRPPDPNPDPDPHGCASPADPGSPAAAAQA
# R275C = test: as above; settings: at 30 µM
# R275C/beta1 = test: as above; settings: at 30 µM
# R275C/beta2Delta = test: as above; settings: at 30 µM
# R275C/beta4 = test: as above; settings: at 30 µM
# R275C/Slo1WT/beta2 = test: as above; settings: at 30 µM
# [3] = UWB1.289 ovarian carcinoma cell growth inhibition, synergistic combos for chromothripsis tumors, BGB or cisplatin combos (AID 1671456); settings: UWB1.289 ovarian carcinoma cells, stronger effect = higher value;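 note: cells exposed to compound for four days; 0% = vehicle DMSO and 100% = killing by high DMSO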
# [4] = LFS_MB_2R medulloblastoma cell growth inhibition, synergistic combos for chromothripsis tumors, cisplatin combos (AID 1671457); settings: LFS_MB_2R medulloblastoma cells, stronger effect = higher value;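 note: cells exposed to compound for four days before readout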
# [5] = MDA-MB-436 breast carcinoma cell growth inhibition, synergistic combos for chromothripsis tumors, BGB or cisplatin combos (AID 1671458; call rule not given here;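 note: cells exposed for 96 hours; 0% = vehicle DMSO and 100% = killing by high DMSO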); settings: MDA-MB-436 breast carcinoma growth inhibition, drug combinations, stronger effect = higher value
# [6] = UWB1.289_BRCA1 ovarian cancer growth, cell-based, BGB or cisplatin combinations (AID 1671459); settings: UWB1.289 BRCA1 ovarian carcinoma, drug combinations, stronger effect = higher value
# [7] = human astrocyte viability loss, single and combined drugs, cytotoxicity control for chromothriptic childhood tumor combination screen, cell-based, BGB or cisplatin IC20 combos (AID 1671460); settings: Human astrocytes, drug combinations, stronger effect = higher value;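 note: cells exposed to compounds for 96 hours before viability readout; 0% = vehicle and 100% = killing control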
# [8] = growth inhibition of BT084 medulloblastoma cells, cell-based, ICGC_MB145, cisplatin and BGB IC40 combos (AID 1671461); settings: drug combinations, stronger effect = higher value;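 note: cells exposed to drugs for 96 hours; 0% = vehicle DMSO and 100% = high DMSO full killing control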
# [9] = growth inhibition of RCMB18 medulloblastoma cells, cell-based, cisplatin and BGB IC40 combos (AID 1671462); settings: stronger effect = higher value;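 note: cells exposed to compound for four days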
# [10] = measured here: inhibition with BGB combination, at 0.05 µM
# [11] = measured here: inhibition with cisplatin combination, at 0.05 µM
# [12] = measured here: combination with cisplatin, at 0.5 µM
# [13] = measured here: combination with cisplatin, at 5 µM
# [14] = measured here: BGB combination, at 0.5 µM
# [15] = measured here: BGB combination, at 5 µM
# [16] = measured here: cisplatin combination, at 0.5 µM
# [17] = measured here: cisplatin combination, at 5 µM
# [18] = BGB combination, concentration series, at 5 µM
# [19] = cisplatin combination, concentration series, at 5 µM
# [20] = measured here: combo with BGB IC20, at 0.5 µM
# [21] = measured here: combo with cisplatin IC20, at 0.5 µM
# [22] = cisplatin combination, at 0.5 µM
# [23] = measured here: BGB IC40 combination 0.05 uM, at 0.05 µM
# [24] = measured here: BGB IC40 combination, at 0.05 µM
# [25] = measured here: with BGB IC20 combination, at 0.5 µM
# [26] = measured here: with cisplatin IC20 combination, at 0.5 µM
compound,measurement,setting,value
CCN1CCN(c2cc3c(cc2F)c(=O)c(C(=O)O)cn3C2CC2)CC1,inhibition,"[1]; single agent, at 0.05 µM",-0.132%
same,inhibition,"[1]; single agent, at 5 µM",12.7%
same,log fold change Tl+ flux,F380Y,-0.0402 (inactive)
same,log fold change Tl+ flux,F380Y/beta1,0.00744 (inactive)
same,log fold change Tl+ flux,F380Y/beta2Delta,-0.0171 (inactive)
same,log fold change Tl+ flux,F380Y/beta4,0.015 (inactive)
same,log fold change Tl+ flux,[2],0.00572 (inactive)
same,log fold change Tl+ flux,R275C,-0.0438 (inactive)
same,log fold change Tl+ flux,R275C/beta1,0.0122 (inactive)
same,log fold change Tl+ flux,R275C/beta2Delta,0.0322 (inactive)
same,log fold change Tl+ flux,R275C/beta4,0.0288 (inactive)
same,log fold change Tl+ flux,R275C/Slo1WT/beta2,0.165 (active)
CC1CCc2cc(F)cc3c(=O)c(C(=O)O)cn1c23 (stereo not given),inhibition,[3]; at 0.5 µM,2.76% (inactive) and 0.5% (inactive)
same,inhibition,[3]; [10],-16.2% and 1.75%
same,inhibition,[3]; [11],-12.2% and 4%
same,inhibition,[4]; at 0.5 µM,-19.5% (inactive) and -4.64% (inactive)
same,inhibition,[4]; [12],-15.1% and -2.74%
same,inhibition,[4]; [13],-12% and -9.68%
same,inhibition,[5]; at 0.5 µM,-12.1% (inactive) and -0.02% (inactive)
same,inhibition,[5]; [14],-17.3% and -1.89%
same,inhibition,[5]; [15],-23.6% and -8.65%
same,inhibition,[5]; [16],-18.1% and 1.92%
same,inhibition,[5]; [17],-8.63% and -4.96%
same,inhibition,[6]; [18],7.3% and -2.65%
same,inhibition,[6]; at 0.5 µM,0.71% (inactive) and -0.93% (inactive)
same,inhibition,[6]; [19],1.53% and -5.02%
same,inhibition,[7]; at 0.5 µM,7.24% (inactive) and 2.53% (inactive)
same,inhibition,[7]; [20],6.98% and 4.66%
same,inhibition,[7]; [21],1.25% and 9.82%
same,inhibition,[8]; at 0.5 µM,-21.2% (inactive) and 2.68% (inactive)
same,inhibition,[8]; [22],-37.8% and -1.29%
same,inhibition,"[8]; cisplatin combination, at 5 µM",-84.9% and -4.5%
same,inhibition,[8]; [23],25.8% and 24.3%
same,inhibition,"[8]; single agent, at 5 µM",-17% and 4.9%
same,inhibition,[9]; at 0.5 µM,-15.1% (inactive) and 7.22% (inactive)
same,inhibition,"[9]; cisplatin combo, at 5 µM",-26.9% and 25%
same,inhibition,[9]; [24],-11.2% and -0.956%
same,inhibition,[9]; [12],-23.8% and 30.6%
same,inhibition,"[9]; single agent, at 5 µM",-29.1% and -22.6%
same,inhibition,[1]; at 0.5 µM,-14.4% (inactive) and -0.92% (inactive)
same,inhibition,[1]; [25],1.08% and -21.3%
same,inhibition,[1]; [26],-22.2% and 9.24%
same,inhibition,"[1]; single agent, at 0.05 µM",22.2% and 18.9%
same,inhibition,"[1]; single agent, at 5 µM",6.9% and 9.8%
O=c1c(-c2ccc(O)cc2)coc2cc(O)cc(O)c12,inhibition,[3]; at 0.5 µM,-11.2% (inactive) and 6.51% (inactive)
same,inhibition,[3]; [10],-19.6% and -14.9%
same,inhibition,[3]; [11],-41.2% and -9.05%
same,inhibition,[4]; at 0.5 µM,-21.6% (inactive) and -9.3% (inactive)
same,inhibition,[4]; [12],-19.9% and -5.5%
same,inhibition,[4]; [13],2.54% and -37.8%
same,inhibition,[5]; at 0.5 µM,-10.3% (inactive) and -13.9% (inactive)
same,inhibition,[5]; [14],-9.11% and -11.4%
same,inhibition,[5]; [15],-2.8% and 13.3%
same,inhibition,[5]; [16],-11% and -29.3%
same,inhibition,[5]; [17],-8.45% and 5.18%
same,inhibition,[6]; [18],16.4% and 33.4%
same,inhibition,[6]; at 0.5 µM,-10.6% (inactive) and 4.64% (inactive)
same,inhibition,[6]; [19],5.85% and 47.6%
same,inhibition,[7]; at 0.5 µM,-1.4% (inactive) and 12.1% (inactive)
same,inhibition,[7]; [20],14% and 8.3%
same,inhibition,[7]; [21],-16.8% and 13.7%
same,inhibition,[8]; at 0.5 µM,-13.6% (inactive) and -23.4% (inactive)
same,inhibition,[8]; [22],-26.2% and 3.79%
same,inhibition,"[8]; cisplatin combination, at 5 µM",1.19% and 21.5%
same,inhibition,[8]; [23],-40.6% and -5.57%
same,inhibition,"[8]; single agent, at 5 µM",-5.08% and 6.68%
same,inhibition,[9]; at 0.5 µM,0.59% (inactive) and -8.25% (inactive)
same,inhibition,"[9]; cisplatin combo, at 5 µM",-43.5% and 11.5%
same,inhibition,[9]; [24],-4.72% and -2.4%
same,inhibition,[9]; [12],13.5% and -9.76%
same,inhibition,"[9]; single agent, at 5 µM",-12.8% and -12.2%
same,inhibition,[1]; at 0.5 µM,-44.2% (inactive) and 5.21% (inactive)
same,inhibition,[1]; [25],-31% and 18.3%
same,inhibition,[1]; [26],-53.3% and -3.63%
same,inhibition,"[1]; single agent, at 0.05 µM",-62.4% and -21.3%
same,inhibition,"[1]; single agent, at 5 µM",-46.3% and 9.19%
O=c1oc2c(O)c(O)cc3c(=O)oc4c(O)c(O)cc1c4c23,inhibition,[3]; at 0.5 µM,-3.64% (inactive)
same,inhibition,[3]; [10],-22.8%
same,inhibition,[3]; [11],-16.6%
same,inhibition,[4]; at 0.5 µM,-23% (inactive)
same,inhibition,[4]; [12],-27.7%
same,inhibition,[4]; [13],-17%
same,inhibition,[5]; at 0.5 µM,-9.5% (inactive)
same,inhibition,[5]; [14],-12.3%
same,inhibition,[5]; [15],-25.4%
same,inhibition,[5]; [16],-5.2%
same,inhibition,[5]; [17],-11.4%
same,inhibition,[6]; [18],12.5%
same,inhibition,[6]; at 0.5 µM,-1.72% (inactive)
same,inhibition,[6]; [19],19.2%
same,inhibition,[7]; at 0.5 µM,10.8% (inactive)
same,inhibition,[7]; [20],0.281%
same,inhibition,[7]; [21],16.2%
same,inhibition,[8]; at 0.5 µM,-21.3% (inactive)
same,inhibition,[8]; [22],-17.9%
same,inhibition,"[8]; cisplatin combination, at 5 µM",-19.7%
same,inhibition,[8]; [23],1.07%
same,inhibition,"[8]; single agent, at 5 µM",-27.1%
same,inhibition,[9]; at 0.5 µM,-15.5% (inactive)
same,inhibition,"[9]; cisplatin combo, at 5 µM",10.7%
same,inhibition,[9]; [24],-24.9%
same,inhibition,[9]; [12],18.1%
same,inhibition,"[9]; single agent, at 5 µM",-30.9%
same,inhibition,[1]; at 0.5 µM,-12.1% (inactive)
same,inhibition,[1]; [25],3.22%
same,inhibition,[1]; [26],-19.8%
same,inhibition,"[1]; single agent, at 0.05 µM",-16%
same,inhibition,"[1]; single agent, at 5 µM",12.2%
Cc1nc2ccc(CN(C)c3ccc(C(=O)N[C@@H](CCC(=O)O)C(=O)O)s3)cc2c(=O)[nH]1,inhibition,[3]; at 0.5 µM,29.7% (inactive)
same,inhibition,[3]; [10],-4.8%
same,inhibition,[3]; [11],1.64%
same,inhibition,[4]; at 0.5 µM,-17.1% (inactive)
same,inhibition,[4]; [12],-12.9%
same,inhibition,[4]; [13],-18.4%
same,inhibition,[5]; at 0.5 µM,44.2% (inactive)
same,inhibition,[5]; [14],26.6%
same,inhibition,[5]; [15],17.5%
same,inhibition,[5]; [16],47.7%
same,inhibition,[5]; [17],45.6%
same,inhibition,[6]; [18],48.7%
same,inhibition,[6]; at 0.5 µM,42.1% (inactive)
same,inhibition,[6]; [19],59.8%
same,inhibition,[7]; at 0.5 µM,-0.43% (inactive)
same,inhibition,[7]; [20],3.56%
same,inhibition,[7]; [21],0.651%
same,inhibition,[8]; at 0.5 µM,-1.53% (inactive)
same,inhibition,[8]; [22],4.81%
same,inhibition,"[8]; cisplatin combination, at 5 µM",-0.041%
same,inhibition,[8]; [23],-15.2%
same,inhibition,"[8]; single agent, at 5 µM",-10.4%
same,inhibition,[9]; at 0.5 µM,-20.8% (inactive)
same,inhibition,"[9]; cisplatin combo, at 5 µM",14%
same,inhibition,[9]; [24],-41.8%
same,inhibition,[9]; [12],-4.37%
same,inhibition,"[9]; single agent, at 5 µM",-40.1%
same,inhibition,[1]; at 0.5 µM,-1.83% (inactive)
same,inhibition,[1]; [25],13.9%
same,inhibition,[1]; [26],-9.68%
same,inhibition,"[1]; single agent, at 0.05 µM",0.207%
same,inhibition,"[1]; single agent, at 5 µM",28.5%
same,log fold change Tl+ flux,F380Y,-0.025 (inactive)
same,log fold change Tl+ flux,F380Y/beta1,-0.0237 (inactive)
same,log fold change Tl+ flux,F380Y/beta2Delta,-0.00369 (inactive)
same,log fold change Tl+ flux,F380Y/beta4,0.0379 (inactive)
same,log fold change Tl+ flux,[2],-0.00311 (inactive)
same,log fold change Tl+ flux,R275C,-0.0146 (inactive)
same,log fold change Tl+ flux,R275C/beta1,0.00396 (inactive)
same,log fold change Tl+ flux,R275C/beta2Delta,-0.00877 (inactive)
same,log fold change Tl+ flux,R275C/beta4,-0.00369 (inactive)
same,log fold change Tl+ flux,R275C/Slo1WT/beta2,-0.0401 (inactive)
